Legend:
Settings in all cases: concentration: 1 μM, replicates: in singlicate; n = 1
PIK3C2G = system: PIK3C2G
PIK3CA = system: PIK3CA
PIK3CB = system: PIK3CB
PIK3CD = system: PIK3CD
PIK3CG = system: PIK3CG
PIK4CB = system: T1, PIK4CB
T1 construct: gene PI4KB

PIKFYVE = system: PIKFYVE
PIM1 = system: PIM1
PIM2 = system: PIM2
PIM3 = system: PIM3
PIP5K1A = system: PIP5K1A
PIP5K1C = system: PIP5K1C
PIP5K2B = system: PIP5K2B
PIP5K2C = system: T2, PIP5K2C
T2 construct: gene PIP4K2C

PKAC-alpha = system: T3, PKAC-alpha
T3 construct: gene PRKACA

PKAC-beta = system: T4, PKAC-beta
T4 construct: gene PRKACB

PKMYT1 = system: PKMYT1
PKN1 = system: PKN1
PKN2 = system: PKN2
PLK1 = system: PLK1
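Further: KINOMEscan kinase panel screen.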

Compound | %Inh (PIK3C2G) [%] | %Inh (PIK3CA) [%] | %Inh (PIK3CB) [%] | %Inh (PIK3CD) [%] | %Inh (PIK3CG) [%] | %Inh (PIK4CB) [%] | %Inh (PIKFYVE) [%] | %Inh (PIM1) [%] | %Inh (PIM2) [%] | %Inh (PIM3) [%] | %Inh (PIP5K1A) [%] | %Inh (PIP5K1C) [%] | %Inh (PIP5K2B) [%] | %Inh (PIP5K2C) [%] | %Inh (PKAC-alpha) [%] | %Inh (PKAC-beta) [%] | %Inh (PKMYT1) [%] | %Inh (PKN1) [%] | %Inh (PKN2) [%] | %Inh (PLK1) [%]
CN(c1ccc(NC(=O)Nc2cccc(Cl)c2)cc1)c1ccnc(N)n1.Cl [GW830707] | 11 | 0 | 20 | 48 | 0 | 3 | 0 | 0 | 11 | 3 | 12 | 0 | 0 | 29 | 13 | 26 | 3 | 0 | 0 | 26
Cc1ccc(Nc2ccnc(Nc3ccc(C)c(F)c3)n2)cc1O.Cl [GW582868] | 0 | 0 | 0 | 11 | 0 | 8 | 24 | 52 | 0 | 0 | 27 | 47 | 5 | 70 | 0 | 0 | 0 | 23 | 0 | 0
Cc1ccc(O)cc1Nc1ccnc2ccc(C(C)(C)C)cc12 [GW856805] | 39 | 13 | 40 | 56 | 22 | 47 | 18 | 37 | 5 | 18 | 0 | 0 | 0 | 0 | 43 | 0 | 14 | 0 | 14 | 63
CC(C)(C)c1ccc(C(=O)Nc2cn3cc(-n4ccnc4)ccc3n2)cc1 | 32 | 0 | 3 | 0 | 4 | 2 | 5 | 7 | 0 | 0 | 2 | 4 | 0 | 95.3 | 37 | 0 | 0 | 10 | 0 | 0
COC(=O)Nc1nc2cc(Oc3ccc(NC(=O)Nc4cccc(SC)c4)cc3)ccc2[nH]1.Cl [GW697999] | 85 | 0 | 0 | 0 | 0 | 0 | 0 | 12 | 0 | 0 | 56 | 62 | 20 | 40 | 0 | 4 | 0 | 0 | 0 | 0
Cl.Cl.NC(CNC(=O)c1cc(Br)c(-c2ccnc3[nH]ccc23)s1)c1ccccc1 (stereo not drawn) [GSK1322949] | 0 | 1 | 0 | 0 | 22 | 0 | 0 | 40 | 0 | 34 | 74 | 85 | 86 | 57 | 98.4 | 97.2 | 16 | 14 | 33 | 15
COc1cc(Nc2nccc(N3CCC(NS(=O)(=O)c4ccc(NC(C)=O)cc4)CC3)n2)cc(OC)c1OC [GSK1379825] | 9 | 0 | 0 | 91.6 | 99.7 | 9 | 82 | 0 | 0 | 0 | 11 | 56 | 0 | 77 | 0 | 0 | 40 | 16 | 0 | 4
CCNc1nccc(-c2c(-c3ccc(F)cc3)ncn2C2CCN(C)CC2)n1 | 26 | 0 | 0 | 0 | 10 | 0 | 0 | 6 | 4 | 30 | 0 | 0 | 0 | 0 | 20 | 0 | 0 | 0 | 0 | 0
Cc1ccc(-c2ccc3occ(-c4ccc(S(C)=O)cc4)c3c2)nn1 (stereo not drawn) | 18 | 0 | 0 | 2 | 8 | 0 | 3 | 4 | 9 | 4 | 0 | 42 | 17 | 58 | 0 | 0 | 11 | 0 | 9 | 0
COc1ccc(C2=C(Nc3cccc(O)c3)C(=O)NC2=O)cc1 [SB-390766] | 0 | 0 | 0 | 2 | 0 | 9 | 0 | 9 | 0 | 0 | 4 | 82 | 0 | 10 | 0 | 0 | 13 | 0 | 38 | 95.9
Fc1cc(Cl)ccc1Nc1ccnc2cc(-c3ccc(CN4CCOCC4)o3)ccc12 [GW560109] | 0 | 0 | 0 | 21 | 0 | 16 | 5 | 0 | 0 | 0 | 0 | 44 | 31 | 75 | 8 | 37 | 0 | 100 | 0 | 0
CC(=O)Nc1cn2nc(Oc3cccc(NC(=O)c4cccc(C(F)(F)F)c4)c3)ccc2n1 | 0 | 0 | 0 | 0 | 0 | 0 | 0 | 9 | 9 | 0 | 11 | 5 | 0 | 32 | 8 | 52 | 0 | 0 | 23 | 0
COc1cc(Nc2nccc(N3CCC(NC(=O)Nc4ccc5c(c4)OCO5)C3)n2)cc(OC)c1OC (stereo not drawn) [GSK1379766] | 0 | 3 | 0 | 50 | 13 | 80 | 10 | 0 | 0 | 0 | 19 | 56 | 0 | 92.3 | 0 | 0 | 0 | 35 | 0 | 2
O=C(O)C(F)(F)F.O=c1[nH]ccc2nc(N[C@@H]3CCNC3)nc(Nc3cc(Cl)cc(Cl)c3)c12 [GSK2188764] | 18 | 7 | 25 | 43 | 53 | 56 | 20 | 44 | 0 | 66 | 75 | 75 | 86 | 85 | 20 | 35 | 8 | 83 | 81 | 81
CN(C)CCOc1ccc(-c2cc(-c3ccc(Cl)c(O)c3)c(-c3ccncc3)[nH]2)cc1.Cl.Cl [SB-684387] | 30 | 9 | 54 | 8 | 13 | 26 | 45 | 22 | 0 | 13 | 45 | 54 | 7 | 20 | 33 | 10 | 0 | 39 | 0 | 3
O=C1NC(=O)C(c2ccccc2Cl)=C1Nc1cccc(Cl)c1 [SB-342409] | 0 | 0 | 0 | 0 | 0 | 0 | 0 | 0 | 0 | 0 | 11 | 15 | 13 | 5 | 0 | 0 | 27 | 100 | 0 | 0
Nc1ncc(-c2cn[nH]c2)c2scc(-c3ccc4c(c3)CCN4C(=O)Cc3ccccc3)c12 [GSK2593067] | 0 | 0 | 0 | 5 | 0 | 25 | 0 | 0 | 0 | 0 | 0 | 30 | 0 | 0 | 20 | 19 | 0 | 12 | 9 | 0
COc1cccc(C2=C(Nc3cccc(O)c3)C(=O)NC2=O)c1 [SB-390771] | 0 | 0 | 0 | 0 | 0 | 10 | 0 | 26 | 0 | 0 | 0 | 39 | 14 | 38 | 0 | 0 | 9 | 100 | 0 | 0
Cl.N#CCc1ccc(Nc2nccc(Nc3ccc(Oc4ccccc4)cc3)n2)cc1 [GW639905] | 7 | 0 | 0 | 0 | 0 | 0 | 13 | 0 | 0 | 0 | 26 | 34 | 20 | 78 | 0 | 0 | 0 | 39 | 0 | 0
O=C(O)C(F)(F)F.O=c1[nH]ccc2nc(N[C@@H]3CCNC3)nc(Nc3ccc4c(c3)S(=O)(=O)CC4)c12 [GSK2181306] | 23 | 9 | 100 | 34 | 86 | 0 | 0 | 89 | 96.6 | 99 | 57 | 84 | 84 | 76 | 24 | 43 | 16 | 0 | 71 | 31
Cc1ccc(C)c(NC(=O)Nc2ccc(C)c(-c3ccc(C(=O)Nc4ccncc4)cc3)c2)c1 [GSK1398473] | 0 | 0 | 0 | 0 | 0 | 8 | 0 | 16 | 0 | 1 | 0 | 0 | 8 | 2 | 27 | 20 | 17 | 26 | 0 | 0

From PMC5540273 (PLoS ONE, 2017)
